Measured values published in PubChem BioAssay (NCATS).
Records with an inconclusive call do not appear. The source made the active and inactive calls. Unless noted, calls follow the shape of the dose curve; as a rule, active = well fitted curve in the direction sought with a large enough effect; inconclusive = small, poorly fitted or top-dose-only effect, or another doubt; inactive = no such curve, though single readings can be large; an effect the other way counts as inactive or inconclusive.

How the values were obtained:
[1] = Cell Viability - LYMP1-002 - Assay at 16 hr (AID 948)
Method in brief: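 Human lymphoblastoid cells (LYMP1-002), 2500/well, were preincubated 5 hr at 37 C, then exposed to compounds for 16 hr at 37 C in complete medium. Cellular ATP was read by CellTiter-Glo luminescence after 30 min at room temperature; AC50 from Hill fits.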

[2] = MultiTox-Fluor Cytotoxicity Assay - LYMP1-002 - Dead Cells (AID 960); also: nearly all actives have a fitted effect of over 60% in size
Method in brief: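 Dead-cell fluorescence (Ex/Em 485/520) after 16 h compound exposure at 37 C of LYMP1-002 lymphoblastoid cells in complete medium; AC50 by Hill equation, with data scaled between DMSO and 15 uM tetraoctylammonium bromide.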

[3] = MultiTox-Fluor Cytotoxicity Assay - LYMP1-003 - Dead Cells (AID 961); also: nearly all actives have a fitted effect of over 70% in size
Method in brief: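 Acute toxicity is scored as increased dead-cell protease activity in human lymphoblastoid LYMP1-003 cells after 16 h compound exposure in complete culture medium. Activity is normalized to DMSO basal and 15 uM tetraoctylammonium bromide as full response.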

[4] = MultiTox-Fluor Cytotoxicity Assay - LYMP1-003 - Live Cells (AID 962);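 also: cytotoxic hits lower the live-cell protease signal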
Method in brief: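 Live-cell protease activity (GF-AFC substrate, 405/510 nm, 60 min at room temperature) after 16 h, 37 C compound exposure of human lymphoblastoid LYMP1-003 cells; concentration-response fitted to the Hill equation for AC50.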

[5] = Cell Viability - LYMP1-003 - Assay at 24 hr (AID 963)
Method in brief: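 Concentration-response qHTS: ATP loss measured by CellTiter-Glo luminescence after 24 h compound exposure at 37 C. Cells were LYMP1-003 human lymphoblastoid, 2500 per well. AC50 derived via standard Hill equation modeling.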

[6] = Cell Viability - LYMP1-003 - Assay at 40 hr (AID 964); also: series mostly up to about 92 µM; nearly all actives have a fitted effect of over 60% in size
Method in brief: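 Viability is taken as cellular ATP, read by CellTiter-Glo luminescence after 40 h of compound exposure at 37 C. Cells: human lymphoblastoid line LYMP1-003 at 2500/well; AC50 values derived by Hill-equation fitting of concentration-response data.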

[7] = Cell Viability - LYMP2-003 (AID 965);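 also: cells exposed to compounds for 24 h before reading; nearly all actives have a fitted effect of over 50% in size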
Method in brief: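 Human lymphoblastoid cells (2500/well) were pre-incubated 5 hr at 37 C, then exposed to compounds over a concentration range for 24 hr at 37 C. Intracellular ATP was read by CellTiter-Glo luminescence; AC50 came from Hill-equation fits.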

[8] = Cell Viability - LYMP2-004 (AID 966); also: nearly all actives have a fitted effect of over 65% in size
Method in brief: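 AC50 values come from Hill modelling of concentration-dependent loss of intracellular ATP, measured by CellTiter-Glo luminescence. Human LYMP2-004 lymphoblastoid cells (2500/well) were exposed to compound for 24 h at 37 C.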

[9] = Cell Viability - LYMP2-005 (AID 967); also: series mostly up to about 92 µM
Method in brief: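 CellTiter-Glo luminescence (cellular ATP) read-out; LYMP2-005 lymphoblastoid cells, 2500/well, 5 h pre-incubation, then 24 h compound exposure at 37 C in complete medium. Tetraoctylammonium bromide positive control; AC50 by standard Hill fit.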

[10] = molecular target: Pyruvate kinase PKM (Homo sapiens) (UniProt P14618); experiment: qHTS Assay for Activators of Human Muscle Pyruvate Kinase (AID 954; active = well fitted curve in the direction sought with a large enough effect, not every such curve was filed as active)
Chain of Pyruvate kinase PKM (Homo sapiens) (P14618 whole entry, looked up): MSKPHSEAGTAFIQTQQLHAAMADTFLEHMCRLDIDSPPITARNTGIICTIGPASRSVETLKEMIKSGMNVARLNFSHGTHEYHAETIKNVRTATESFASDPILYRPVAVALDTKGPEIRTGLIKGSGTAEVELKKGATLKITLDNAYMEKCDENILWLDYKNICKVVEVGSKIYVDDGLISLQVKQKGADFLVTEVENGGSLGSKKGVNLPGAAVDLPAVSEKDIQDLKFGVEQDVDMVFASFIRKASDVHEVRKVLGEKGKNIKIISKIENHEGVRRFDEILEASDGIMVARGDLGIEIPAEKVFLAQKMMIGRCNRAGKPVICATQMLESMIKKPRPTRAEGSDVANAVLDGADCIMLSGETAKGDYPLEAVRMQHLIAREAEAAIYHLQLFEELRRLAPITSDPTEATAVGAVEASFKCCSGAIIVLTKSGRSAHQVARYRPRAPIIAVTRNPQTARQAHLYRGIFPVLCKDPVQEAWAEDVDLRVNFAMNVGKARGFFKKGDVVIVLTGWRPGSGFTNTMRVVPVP
Method in brief: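 Screening used highly purified human pyruvate kinase M2 under submaximal activity, with PEP at its Km and ADP below Km. After an hour at room temperature, ATP was read by luciferase luminescence.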

[11] = Cell Viability - LYMP2-009 (AID 968); also: series mostly up to about 92 µM; nearly all actives have a fitted effect of over 55% in size
[12] = Cell Viability - LYMP2-011 (AID 969); also: nearly all actives have a fitted effect of over 60% in size
Method in brief: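 Cytotoxicity qHTS with ATP content as read-out: lymphoblastoid cells (2500/well) exposed to compound for 24 h at 37 C, then luciferase luminescence measured. Concentration-response data fitted with the standard Hill equation to give AC50.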

[13] = Cell Viability - LYMP2-013 (AID 970); also: series mostly up to about 92 µM; nearly all actives have a fitted effect of over 55% in size
Method in brief: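 qHTS cytotoxicity: ATP-dependent luminescence (CellTiter-Glo, 30 min room temperature) read after 24 h compound exposure at 37 C of 2500 LYMP2-013 lymphoblastoid cells per well. Concentration-response fitted with Hill equation to give AC50.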

[14] = Cell Viability - LYMP2-015 (AID 971); also: nearly all actives have a fitted effect of over 55% in size
Method in brief: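 Cytotoxicity readout: decrease in intracellular ATP (CellTiter-Glo luminescence) in 2500 LYMP2-015 lymphoblastoid cells/well after 24 h compound exposure at 37 C. Concentration-response data fitted with the standard Hill equation to give AC50.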

[15] = Cell Viability - LYMP2-017 (AID 972); also: series mostly up to about 92 µM; nearly all actives have a fitted effect of over 55% in size
Method in brief: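 CellTiter-Glo luminescence (cellular ATP, 30 min RT) measured cytotoxicity after 24 hr compound treatment at 37 C. Cells were a human lymphoblastoid line, LYMP2-017, plated at 2500/well and incubated 5 hr first; concentration-response fitted with Hill equation for AC50.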

[16] = Cell Viability - LYMP2-019 (AID 973); also: nearly all actives have a fitted effect of over 55% in size
Method in brief: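 AC50 values come from Hill-equation fits of luminescent intracellular ATP (CellTiter-Glo, 30 min, room temperature) following 24 h compound exposure at 37 C. Cells: LYMP2-019 lymphoblastoid line, 2500 per well, in complete culture medium.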

[17] = Cell Viability - LYMP2-021 (AID 974); also: nearly all actives have a fitted effect of over 55% in size
Method in brief: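 AC50 values come from Hill-equation fits to CellTiter-Glo luminescence (ATP content), read after 24 hour compound exposure at 37 C of 2500 LYMP2-021 lymphoblastoid cells/well; tetraoctylammonium bromide as positive control.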

[18] = Cell Viability - LYMP2-023 (AID 975)
Method in brief: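 Intracellular ATP, read by CellTiter-Glo luminescence, reports viability after 24 hr compound exposure at 37 C. 2500 lymphoblastoid cells/well (LYMP2-023) seeded 5 hr beforehand; Hill fits give AC50; positive control tetraoctylammonium bromide.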

Measured: Potency

COc1ccc(CCN(C)CCCC(C#N)(c2ccc(OC)c(OC)c2)C(C)C)cc1OC (configuration not stated)
inactive: [1] | [2] | [3] | [4] | [5] | [6]

CC(COc1ccccc1)N(CCCl)Cc1ccccc1 (configuration not stated)
inactive: [1] | [2] | [3] | [4] | [5] | [6] | [7] | [8] | [9]

NC12CC3CC(CC(C3)C1)C2
inactive: [10]

COc1ccc2[nH]cc(CCNC(C)=O)c2c1
inactive: [1] | [10] | [2] | [3] | [4] | [5] | [6] | [7] | [8] | [9] | [11] | [12] | [13] | [14] | [15] | [16] | [17] | [18]

NCCS(=O)(=O)O
inactive: [1] | [10] | [2] | [3] | [4] | [5] | [6] | [7] | [8] | [9] | [11] | [12] | [13] | [14] | [15] | [16] | [17] | [18]

CN(Cc1cnc2nc(N)nc(N)c2n1)c1ccc(C(=O)N[C@@H](CCC(=O)O)C(=O)O)cc1
inactive: [10]

CCC1(c2ccccc2)C(=O)NCNC1=O
inactive: [1] | [10] | [2] | [3] | [4] | [5] | [6] | [7] | [8] | [9] | [11] | [12] | [13] | [14] | [15] | [16] | [17] | [18]

O=c1[nH]cc(F)c(=O)[nH]1
inactive: [1] | [10] | [2] | [3] | [4] | [5] | [7] | [8] | [9] | [11] | [12] | [13] | [16] | [17] | [18]

NS(=O)(=O)c1cc2c(cc1Cl)NCNS2(=O)=O
inactive: [1] | [10] | [3] | [4] | [5] | [6] | [7] | [8] | [9] | [11] | [12] | [13] | [14] | [15] | [16] | [17] | [18]

Cc1ccc(-c2cc(C(F)(F)F)nn2-c2ccc(S(N)(=O)=O)cc2)cc1
inactive: [1] | [3] | [4] | [5] | [6] | [7] | [8] | [9] | [11] | [12] | [13] | [14] | [15] | [16] | [17] | [18]

Nc1nnc(-c2cccc(Cl)c2Cl)c(N)n1
inactive: [10]

CCCCc1oc2ccccc2c1C(=O)c1cc(I)c(OCCN(CC)CC)c(I)c1
inactive: [10]

COc1ccc2c(c1)c(CC(=O)O)c(C)n2C(=O)c1ccc(Cl)cc1
inactive: [1] | [10] | [2] | [3] | [4] | [5] | [6] | [7] | [8] | [9] | [11] | [12] | [13] | [14] | [15] | [16] | [17] | [18]

Nc1nc2c(ncn2COC(CO)CO)c(=O)[nH]1
inactive: [10]

Cn1c(=O)c2c(ncn2C)n(C)c1=O
inactive: [1] | [10] | [2] | [3] | [4] | [5] | [6] | [7] | [8] | [9] | [11] | [12] | [13] | [14] | [15] | [16] | [17] | [18]

O=C1N(c2ccccc2)c2ccccc2C1(Cc1ccncc1)Cc1ccncc1
inactive: [10]

Cc1cn([C@H]2C=C[C@@H](CO)O2)c(=O)[nH]c1=O
inactive: [1] | [10] | [2] | [3] | [4] | [5] | [6] | [7] | [8] | [9] | [11] | [12] | [13] | [14] | [15] | [16] | [17] | [18]
